# Source: PubChem (The Scripps Research Institute Molecular Screening Center)
# SRC2 TRFRET art: TR-FRET signal artefacts, primary screen, artefact control for PPARgamma SRC-2 agonist project, biochemical | TR-FRET artefact counter-screen; hits give high values | TR-FRET ratio at 8 µM | 0.4% of 200,000 active | AID 1049, 2008; in the data active = TR-FRET ratio above about 2000
# SRC3 TRFRET art: TR-FRET detection interference compounds, artefact control for PPARgamma SRC-3 recruitment agonists, biochemical, TR-FRET ratio | TR-FRET ratio at 8 µM | 0.39% of 99,000 active | TR-FRET artefact counter-screen, PPARgamma/SRC-3 format; hits give high values; in the data active = TR-FRET ratio above about 2000
# PPARg SRC1 recr: PPARgamma agonists recruiting SRC-1 coactivator, primary screen, biochemical; 0.41% of 200,000 active; activation, % at 8 µM; AID 631, 2007; Peroxisome proliferator-activated receptor gamma (Homo sapiens), P37231; PPARgamma-SRC-1 coactivator recruitment biochemical assay; in the data active = activation above about 19%;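 note: 0% = DMSO and 100% = reference agonist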
# PPARg SRC3 recr: PPARgamma agonists recruiting SRC-3 coactivator, primary screen, biochemical; activation, % at 8 µM; 0.26% of 200,000 active; biochemical PPARgamma/SRC-3 coactivator recruitment assay; Peroxisome proliferator-activated receptor gamma (Homo sapiens), P37231; in the data active = activation above about 23%;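 note: 0% = DMSO and 100% = reference agonist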
# PPARg SRC2 recr: agonists of PPARg-SRC-2 recruitment, primary screen, biochemical, HTS. Peroxisome proliferator-activated receptor gamma (Homo sapiens), P37231. PPARgamma LBD-SRC-2 recruitment. activation, % at 8 µM. 0.34% of 200,000 active. AID 1032, 2008;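 note: 0% = vehicle and 100% = reference agonist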
# SRC1 TRFRET art: TR-FRET detection interference compounds, primary screen, artefact control for PPARgamma SRC-1 recruitment agonists, biochemical, TR-FRET emission ratio. TR-FRET detection artefact counter-screen; hits give high values. 0.34% of 99,000 active. AID 1051, 2008. TR-FRET ratio at 8 µM; in the data active = TR-FRET ratio above about 2300
# PPARg SRC2 ag: agonists of PPARgamma SRC-2 coactivator recruitment, confirmation, biochemical, HTS | shares compounds with PPARg SRC3 recr | biochemical SRC-2 recruitment by PPARgamma | activation, % at 8 µM | 52% of 790 active;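 note: 0% = vehicle alone and 100% = reference agonist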
# PPARg SRC1 ag: PPARgamma agonists recruiting SRC-1 coactivator, confirmation, biochemical; PPARgamma–SRC-1 coactivator recruitment biochemical assay; shares compounds with PPARg SRC3 recr; AID 1300, 2008; 43% of 790 active; activation, % at 8 µM; in the data active = activation above about 20%;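 note: 0% = vehicle wells and 100% = reference agonist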
# PPARg SRC3 conf: PPARgamma-driven SRC-3 coactivator recruitment agonists, confirmation, biochemical; shares compounds with PPARg SRC3 recr; biochemical PPARgamma-SRC-3 coactivator recruitment, agonist mode; activation, % at 8 µM; 29% of 790 active; in the data active = activation above about 24%;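 note: 0% = vehicle wells and 100% = reference agonist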
# * hit, by the source's call; · = no result shown. In the library only some 0.9% were active in any assay of this set; here they are far more common. Cut-off read from the data, not from the text of the source, unless noted: active = activation above about 22%; inactive = the rest.
SMILES,SRC2 TRFRET art,SRC3 TRFRET art,PPARg SRC1 recr,PPARg SRC3 recr,PPARg SRC2 recr,SRC1 TRFRET art,PPARg SRC2 ag,PPARg SRC1 ag,PPARg SRC3 conf
C=CCOc1cccc(C2C(C(=O)c3ccco3)=C(O)C(=O)N2CCN(CC)CC)c1 (stereo not drawn),1590,·,8.0,0.0,7.4,·,·,·,·
COc1ccccc1C(=O)N1c2ccccc2Sc2ccccc21,1478,1597,-2.5,3.0,-0.7,1706,·,·,·
Cc1ccc2nc(N3C(=O)C(O)=C(C(=O)c4ccc(C)o4)C3c3cccc(O)c3)sc2c1 (stereo not drawn),1951,1853,14.6,9.8,24.4*,2305,4.0,4.0,1.6
N#Cc1c(-c2ccccc2Cl)cc(-c2ccccc2)[nH]c1=S,1570,1776,8.4,6.0,2.9,1755,·,·,·
CC(C)(C)c1ccc(OCC(=O)Nc2ccc3c4c(cccc24)C(=O)NC3=O)cc1,1795,1741,14.4,32.9*,13.9,2184,13.0,13.6,10.4
CCNc1nc(Oc2ccc(F)cc2)cc(C(F)(F)F)n1,1629,1498,-3.0,4.0,4.1,1898,·,·,·
CCOC(=O)N1CCC(NC(=O)CSc2cc(=O)n(CC)c3ccccc23)CC1,2762*,·,55.2*,44.5*,48.3*,·,37.9*,26.9*,24.6*
CCSc1nnc(NC(=O)[C@@H](NC(=O)c2cc(OC)cc(OC)c2)C(C)C)s1,1566,1628,5.0,1.1,3.2,2006,·,·,·
O=C(C1=C[C@@H](c2coc3ccccc3c2=O)C[C@@H](OCCCCO)O1)N1CCN(Cc2ccc3c(c2)OCO3)CC1,1459,1677,-0.8,0.2,4.5,1804,·,·,·
Cc1cc2ccccc2n1CCNC(=O)c1ccc(S(=O)(=O)N2CCCCC2)cc1,3753*,·,24.4*,43.8*,26.0*,·,93.0*,80.0*,70.0*
COc1ccc(C(=O)NCc2ccc3c(c2)cc(C)n3C)cc1,1490,1480,-3.3,2.3,3.0,1948,·,·,·
COCCNC(=S)N(Cc1cc2cc(C)ccc2n2nnnc12)C1CCCC1,1421,1536,-9.3,0.9,1.4,1583,·,·,·
CCn1c(=O)cc(OCC(=O)N2CCCC2)c2ccccc21,1703,·,8.6,4.1,1.9,·,·,·,·
CC(C)C(OC(=O)c1cc2occc2n1C)C(=O)NCc1ccc2c(c1)OCO2 (stereo not drawn),1600,1951,32.8*,31.1*,13.4,1700,11.0,21.2*,19.9
OC(CNc1ccccc1)Cn1ccc2ccccc21 (stereo not drawn),1775,1443,6.1,0.6,-1.4,1698,·,·,·
CNC(=S)N1N=C(c2ccc(C)cc2)CC1c1ccc(Cl)cc1 (stereo not drawn),2072*,·,6.4,13.9,23.2*,·,13.6,7.0,8.9
O=C(CSc1ncnc2c1oc1ccccc12)NC1CCCCC1,2101*,·,64.5*,32.9*,24.5*,·,49.1*,36.8*,32.2*
COc1ccc(S(=O)(=O)N2CCC(N3CCN(Cc4ccccc4)CC3)CC2)cc1,1489,1572,-2.9,-4.0,-2.7,1599,·,·,·
CCCCn1c(=S)[nH]c2c(oc3ccc(Cl)cc32)c1=O,1792,·,22.3*,18.1,16.6,·,12.3,5.0,11.3
COc1cc(NC(=O)c2cccs2)c(OC)cc1NC(=O)CCC(=O)Nc1ccc2ncccc2c1,1566,1613,-0.1,-0.3,-4.9,1923,·,·,·
CC(C)c1nnc(N2C(=O)C(O)=C(C(=O)c3cccs3)C2c2ccccc2)s1 (stereo not drawn),2400*,2283*,38.1*,20.6,30.6*,2598*,13.2,9.2,8.0
Cc1ccc2nc(N3CCN(S(=O)(=O)c4ccc(C)c(Cl)c4)CC3)c(C#N)cc2c1,1637,·,21.7*,29.0*,5.5,·,9.1,5.9,3.5
O=C(C1=C(O)C(=O)N(Cc2ccco2)C1c1cccnc1)c1cc2ccccc2o1 (stereo not drawn),2097*,·,32.9*,50.3*,33.9*,·,21.2,15.4,14.1
COc1ccc(C2CC(c3ccc(Br)cc3)=NN2C(=S)Nc2ccccc2)cc1 (stereo not drawn),2406*,2737*,28.0*,22.2,26.5*,2916*,43.5*,38.7*,26.0*
COc1ccc(/C(O)=C2\C(=O)C(=O)N(c3cc(C)on3)C2c2ccccc2OC)cc1 (stereo not drawn),2135*,·,19.2*,24.7,31.9*,·,30.7*,25.1*,19.3
SMILES,SRC2 TRFRET art,SRC3 TRFRET art,PPARg SRC1 recr,PPARg SRC3 recr,PPARg SRC2 recr,SRC1 TRFRET art,PPARg SRC2 ag,PPARg SRC1 ag,PPARg SRC3 conf
Cc1nnc(SC(C)C(=O)Nc2ccc(Cl)cn2)n1Cc1ccccc1 (stereo not drawn),1728,1631,4.3,-0.1,1.5,1869,·,·,·
CCNC(=O)C(=O)NCC1OCCCN1S(=O)(=O)c1cccs1 (stereo not drawn),1318,1652,4.0,-2.9,-3.0,1646,·,·,·
CCn1c(=O)cc(SCC(=O)N2CCC(C)CC2)c2ccccc21,3414*,·,77.1*,108.3*,78.8*,·,43.8*,28.6*,29.0*
O=C(COC(=O)c1ccc2ccccc2n1)NCc1ccccc1,1551,1642,-1.4,-2.2,2.0,1620,·,·,·
CC(C)OC(=O)CNc1n[nH]c(=S)[nH]c1=O,4518*,4653*,113.4*,74.0*,128.8*,5153*,106.2*,77.9*,70.6*
O=C(Nc1ccccc1NS(=O)(=O)c1ccc(F)cc1)C1CCC1,1541,1408,-2.8,2.6,-0.1,1727,·,·,·
Cc1ccsc1/C=C1\SC(N)=NC1=O,1449,·,5.7,5.7,10.9,·,·,·,·
COC(=O)c1cc2c(C)c(C)c3ccccn3c-2c1C(=O)OC,2102*,·,18.5,35.3*,31.8*,·,7.1,6.7,4.4
Cc1sc(NC(=O)Cc2ccc3c(c2)OCO3)nc1-c1ccc2c(c1)CCN2C(=O)c1cccc(F)c1,1658,1615,-1.2,1.6,7.0,1641,·,·,·
O=C(Nc1ccc(-c2nc3ccc(NC(=O)c4cccs4)cc3[nH]2)cc1)c1cccs1,1552,·,20.7*,11.6,27.4*,·,10.7,1.4,4.6
O=C(CNC(=O)c1cccc(Cl)c1)N/N=C/C=C/c1ccccc1,1522,1305,-3.3,-2.0,-4.5,1725,·,·,·
